Where “and” joins values, the source holds several entries; their conditions need not be identical. Identical values can stand only once. Like-named read-outs stand apart in the source and are kept apart here.
Key:
[1] = system: PIKFYVE; settings: concentration: 1 μM, replicates: in singlicate, n = 1
[2] = system: PIM1; settings: concentration: 1 μM, replicates: in singlicate, n = 1
[3] = system: PIM2; settings: concentration: 1 μM, replicates: in singlicate; n = 1
[4] = system: PIM3; settings: concentration: 1 μM, replicates: in singlicate, n = 1
[5] = system: PIP5K1A; settings: concentration: 1 μM, replicates: in singlicate, n = 1
[6] = system: PIP5K1C; settings: concentration: 1 μM, replicates: in singlicate, n = 1
[7] = system: PIP5K2B; settings: concentration: 1 μM, replicates: in singlicate, n = 1
[8] = system: T1, PIP5K2C; settings: concentration: 1 μM, replicates: in singlicate, n = 1
T1 construct: gene PIP4K2C

[9] = system: T2, PKAC-alpha; settings: concentration: 1 μM, replicates: in singlicate, n = 1
T2 construct: gene PRKACA

[10] = system: T3, PKAC-beta; settings: concentration: 1 μM, replicates: in singlicate, n = 1
T3 construct: gene PRKACB
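Further: KINOMEscan kinase panel screen.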

Row | SMILES | %Inh [1] [%] | %Inh [2] [%] | %Inh [3] [%] | %Inh [4] [%] | %Inh [5] [%] | %Inh [6] [%] | %Inh [7] [%] | %Inh [8] [%] | %Inh [9] [%] | %Inh [10] [%] | %Inh ([2]; 1 µM) | %Inh ([4]; 1 µM) | %Inh ([5]; 1 µM) | %Inh ([6]; 1 µM) | %Inh ([7]; 1 µM) | %Inh ([8]; 1 µM) | %Inh ([9]; 1 µM) | %Inh ([10]; 1 µM) | %Inh ([1]; 1 µM)
1 | O=c1cc(N2CCOCC2)nc2n(Cc3cccc(C(F)(F)F)c3)ccn12 [GSK2297543] | 0 | 11 | 0 | 0 | 0 | 28 | 9 | 1 | 0 | 8 | – | – | – | – | – | – | – | – | –
2 | O=C1NC(=O)C(N2CCc3ccccc32)=C1c1cccc(Cl)c1 [SB-408010] | 4 | 16 | 9 | 6 | 0 | 39 | 0 | 0 | 11 | 14 | – | – | – | – | – | – | – | – | –
3 | Cc1cccc(-c2nc(Nc3ccc4ncsc4c3)c3ccccc3n2)n1 [GW867588] | 54 | 9 | 0 | 16 | 27 | 4 | 0 | 18 | 11 | 21 | – | – | – | – | – | – | – | – | –
4 | Cn1cc(-c2ccc3c(c2)CCN3C(=O)Cc2ccccc2Cl)c2c(N)ncnc21 [GSK2608885] | 0 | 10 | 0 | 0 | 0 | 7 | 0 | 90.5 | 45 | 34 | – | – | – | – | – | – | – | – | –
5 | COc1cc2c(cc1OC[C@@H](O)CO)ncc1c3ccc(C#N)cc3[nH]c21 | 56 | 0 | 81 | 35 | 38 | 47 | 42 | 76 | 0 | 0 | – | – | – | – | – | – | – | – | –
6 | CN(C1=C(c2ccccc2)C(=O)NC1=O)c1ccccc1 [SB-334860] | 10 | 19 | 0 | 0 | 8 | 37 | 7 | 10 | 4 | 0 | – | – | – | – | – | – | – | – | –
7 | COc1ccc(S(=O)(=O)NC2CCN(c3cc(C)nc(Nc4cccc(C#N)c4)n3)CC2)cc1.O=C(O)C(F)(F)F [GSK1653539] | 0 | 25 | 0 | 0 | 0 | 11 | 0 | 37 | 0 | 0 | – | – | – | – | – | – | – | – | –
8 | c1ccc(-c2cc(-c3c[nH]nc3-c3ccccn3)ccn2)cc1 [GW576604] | 0 | 0 | 0 | 0 | 19 | 58 | 0 | 30 | 5 | 0 | – | – | – | – | – | – | – | – | –
9 | CN1c2ccc(NCc3ccc(F)cc3)cc2-c2c(cnn2C)S1(=O)=O | 32 | 0 | 2 | 0 | 31 | 31 | 0 | 3 | 9 | 0 | – | – | – | – | – | – | – | – | –
10 | CNc1ncnc2[nH]ncc12 [SKF-18355] | 11 | 0 | 8 | 0 | 22 | 0 | 0 | 0 | 31 | 16 | – | – | – | – | – | – | – | – | –
11 | NS(=O)(=O)c1cccc(-c2ccc3nccc(-c4cccc(S(N)(=O)=O)c4)c3c2)c1 [GW867253] | 21 | 3 | 0 | 9 | 21 | 0 | 0 | 41 | 0 | 0 | – | – | – | – | – | – | – | – | –
12 | NCCNS(=O)(=O)c1ccc(-c2ccnc3[nH]ccc23)cc1 [GSK977617] | 0 | – | 0 | – | – | – | – | – | – | – | 56% and 35% | 40% and 0% | 61% and 30% | 83% and 62% | 76% and 35% | 17% and 13% | 99.3% and 98.8% | 99.2% and 98.3% | –
13 | COc1cc2ncn(-c3cc(OCc4sccc4Cl)c(C(N)=O)s3)c2cc1OC [GSK448459] | 0 | 11 | 0 | 0 | 41 | 79 | 20 | 50 | 0 | 0 | – | – | – | – | – | – | – | – | –
14 | CC(C)(CN)c1nc(-c2ccc(Cl)c(O)c2)c(-c2ccncc2)[nH]1.O=C(O)C(F)(F)F [SB-477794] | – | 0 | 0 | 0 | – | – | – | – | – | – | – | – | 40% and 61% | 3% and 61% | 0% and 19% | 64% and 49% | 86% and 87% | 56% and 89% | 31% and 49%
15 | N#Cc1c(N2CCOCC2)sc(-c2ccn[nH]2)c1-c1ccc(Cl)cc1 | 44 | 18 | 0 | 16 | 0 | 0 | 7 | 0 | 0 | 0 | – | – | – | – | – | – | – | – | –
16 | COc1ccc(COc2cc(-n3cnc4ccccc43)sc2C(N)=O)cc1 [GSK1024304] | 0 | 11 | 0 | 0 | 17 | 45 | 5 | 3 | 0 | 0 | – | – | – | – | – | – | – | – | –
17 | Nc1nc(-c2ccc3c(N)n[nH]c3c2)cc(N2CCCC2)n1 [GSK2227430] | 0 | 20 | 0 | 0 | 0 | 26 | 0 | 0 | 0 | 0 | – | – | – | – | – | – | – | – | –

— article PMC5540273 (PLoS ONE, 2017)
